# Assay results: PubChem BioAssay (Tox21)
# Several values for one entry are separate records, joined by “and”; a condition that tells them apart may be missing. Equal values may be shown once. Inconclusive results are not listed. Entries that show only a call come without a potency. A structure can be active in one record and inactive in another. Activity calls are given as the source filed them. Calls follow the shape of the dose curve; as a rule, active = well fitted cell-killing curve with a large enough effect in the repeat runs; inconclusive = weak or mixed curves, or effect the other way; inactive = no such curve, though single readings can be large or run the other way.
# Assay: qHTS assay to identify small molecule antagonists of the glucocorticoid receptor (GR) signaling pathway - cell viability counter screen (AID 720693); also: nearly all actives have a fitted effect of over 55% in size
# Settings: GR-bla HeLa viability, CellTiter-Glo luminescence, 18 h, with 5 nM dexamethasone present; series mostly up to 58.5 µM
row,Compound,Potency
1,Cc1cnc(C2=NC(C)(C(C)C)C(=O)N2)c(C(=O)O)c1 (stereo not drawn),inactive
2,CC(C)[C@@H](C(=O)O[C@@H](C#N)c1cccc(Oc2ccccc2)c1)c1ccc(Cl)cc1,inactive
3,C=CCOCC1CO1 (stereo not drawn),inactive
4,CC1(C)[C@H](C(=O)O[C@H](C#N)c2cccc(Oc3ccccc3)c2)[C@@H]1C=C(Br)Br,inactive
5,Cc1ccccc1,inactive
6,CC(O)CN1CCN(CC(=O)[O-])CCN(CC(=O)[O-])CCN(CC(=O)[O-])CC1.[Gd+3] (stereo not drawn),inactive
7,CC(C)(C)c1ccc(CCOc2ncnc3ccccc23)cc1,inactive
8,Cc1ccc2c(C)cccc2c1,inactive
9,Clc1ccc2ccccc2c1,inactive
10,CC(C)CCON=O,inactive
11,C=CC(=O)OCC,inactive
12,CC(C)(C)NCC(O)c1ccccc1Cl (stereo not drawn),inactive
13,CCCCCCCCCCCCCCCl,inactive
14,Nc1c(Br)cc(Br)c2c1C(=O)c1ccccc1C2=O,inactive

# Assay: qHTS assay for identifying genotoxic compounds that show differential cytotoxicity against isogenic chicken DT40 cell lines with known DNA damage response pathways - wild type cell line (AID 743012); also: nearly all actives have a fitted effect of over 60% in size; also: potency is read from the fitted curve at half-maximal effect
# Settings: DT40 wild type chicken cells viability, CellTiter-Glo, 40 h; series mostly up to 68.4 µM
# Method in brief: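 Endpoint: CellTiter-Glo luminescence, 30 min RT. Cells: wild type DT40, 300/well. Exposure: compounds in DMSO, 40 h, 37 C/5% CO2, after ~0.5 h pre-incubation.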
row,Compound,Potency
1,O=C(NCNC(=O)NC1C(=O)NC(=O)N1CO)NC1C(=O)NC(=O)N1CO (stereo not drawn),inactive
2,Cc1ncc(C[n+]2csc(CCO)c2C)c(N)n1,inactive
3,O=C(N[C@H]1CN2CCC1CC2)c1ccc2c(c1)OCCO2,inactive
4,Cc1ccc(N)c(C)c1,inactive
5,C[C@H]1O[C@H](OC2[C@@H](O)[C@@H](O)C(O)[C@H](O)[C@H]2O)[C@@H](N)C[C@@H]1N=C(N)C(=O)O (stereo partly drawn),inactive
6,N#CC(C#N)=Cc1ccc(O)c(O)c1,13.3 µM (active)
7,CCCN(CCC)c1c([N+](=O)[O-])cc(C(C)C)cc1[N+](=O)[O-],inactive and 61.1 µM (active)
8,NP(N)(=O)NC(=O)c1ccc(F)cc1,inactive
9,COc1ccc(C(O)(c2cncnc2)C2CC2)cc1 (stereo not drawn),inactive
10,C1CS1,inactive
11,CCC[N+](CCC)(CCC)CCC,inactive
12,Clc1ccccc1,inactive
13,C=CCc1ccccc1O,inactive
14,CCOP(=O)(O)C(N)=O,inactive
15,CCN(C(C)=O)c1cccc(-c2ccnc3c(C#N)cnn23)c1,inactive
16,CC(Oc1cc(Cl)c(Cl)cc1Cl)C(=O)O (stereo not drawn),inactive
17,FC(F)OC(F)(F)C(F)Cl (stereo not drawn),inactive
18,ClCc1ccccc1Cl,inactive
19,CCCCCCCCP(=O)(O)O,inactive

row,Compound,Potency
1,CCCN(CCOc1c(Cl)cc(Cl)cc1Cl)C(=O)n1ccnc1,27.3 µM (active)
2,CCC(C)(C)c1ccc(O)c(C(C)(C)CC)c1,24.3 µM (active)
3,O=[N+]([O-])c1cc(Cl)c(Cl)cc1Cl,inactive
4,O=C([O-])c1ccccn1.O=C([O-])c1ccccn1.O=C([O-])c1ccccn1.[Cr+3],inactive
5,Cc1cnc(C2=NC(C)(C(C)C)C(=O)N2)c(C(=O)O)c1 (stereo not drawn),inactive
6,CC(C)[C@@H](C(=O)O[C@@H](C#N)c1cccc(Oc2ccccc2)c1)c1ccc(Cl)cc1,inactive
7,C=CCOCC1CO1 (stereo not drawn),inactive
8,CC1(C)[C@H](C(=O)O[C@H](C#N)c2cccc(Oc3ccccc3)c2)[C@@H]1C=C(Br)Br,inactive
9,Cc1ccccc1,inactive
10,CC(O)CN1CCN(CC(=O)[O-])CCN(CC(=O)[O-])CCN(CC(=O)[O-])CC1.[Gd+3] (stereo not drawn),inactive
11,CC(C)(C)c1ccc(CCOc2ncnc3ccccc23)cc1,inactive
12,Cc1ccc2c(C)cccc2c1,inactive
13,Clc1ccc2ccccc2c1,inactive
14,CC(C)CCON=O,inactive
15,C=CC(=O)OCC,inactive
16,CC(C)(C)NCC(O)c1ccccc1Cl (stereo not drawn),inactive
17,CCCCCCCCCCCCCCCl,inactive
18,Nc1c(Br)cc(Br)c2c1C(=O)c1ccccc1C2=O,inactive

# Assay: qHTS assay for identifying genotoxic compounds that show differential cytotoxicity against isogenic chicken DT40 cell lines with known DNA damage response pathways - Rev3 mutant cell line (AID 743014); also: nearly all actives have a fitted effect of over 55% in size; also: potency is read from the fitted curve at half-maximal effect
# Settings: chicken DT40 Rev3-/- viability, CellTiter-Glo, 40 h; series mostly up to 68.4 µM
row,Compound,Potency
1,O=C(NCNC(=O)NC1C(=O)NC(=O)N1CO)NC1C(=O)NC(=O)N1CO (stereo not drawn),inactive
2,Cc1ncc(C[n+]2csc(CCO)c2C)c(N)n1,inactive
3,O=C(N[C@H]1CN2CCC1CC2)c1ccc2c(c1)OCCO2,inactive
4,Cc1ccc(N)c(C)c1,inactive
5,C[C@H]1O[C@H](OC2[C@@H](O)[C@@H](O)C(O)[C@H](O)[C@H]2O)[C@@H](N)C[C@@H]1N=C(N)C(=O)O (stereo partly drawn),inactive
6,N#CC(C#N)=Cc1ccc(O)c(O)c1,26.6 µM (active)
7,CCCN(CCC)c1c([N+](=O)[O-])cc(C(C)C)cc1[N+](=O)[O-],inactive
8,NP(N)(=O)NC(=O)c1ccc(F)cc1,inactive
9,COc1ccc(C(O)(c2cncnc2)C2CC2)cc1 (stereo not drawn),inactive
10,C1CS1,inactive
11,CCC[N+](CCC)(CCC)CCC,inactive
12,Clc1ccccc1,inactive
13,C=CCc1ccccc1O,inactive
14,CCOP(=O)(O)C(N)=O,inactive
15,CCN(C(C)=O)c1cccc(-c2ccnc3c(C#N)cnn23)c1,inactive
16,CC(Oc1cc(Cl)c(Cl)cc1Cl)C(=O)O (stereo not drawn),inactive
17,FC(F)OC(F)(F)C(F)Cl (stereo not drawn),inactive
18,ClCc1ccccc1Cl,inactive
19,CCCCCCCCP(=O)(O)O,inactive

row,Compound,Potency
1,CCCN(CCOc1c(Cl)cc(Cl)cc1Cl)C(=O)n1ccnc1,31.3 µM (active) and 30.6 µM (active)
2,CCC(C)(C)c1ccc(O)c(C(C)(C)CC)c1,27.3 µM (active)
3,O=[N+]([O-])c1cc(Cl)c(Cl)cc1Cl,inactive
4,O=C([O-])c1ccccn1.O=C([O-])c1ccccn1.O=C([O-])c1ccccn1.[Cr+3],inactive
5,Cc1cnc(C2=NC(C)(C(C)C)C(=O)N2)c(C(=O)O)c1 (stereo not drawn),inactive
6,CC(C)[C@@H](C(=O)O[C@@H](C#N)c1cccc(Oc2ccccc2)c1)c1ccc(Cl)cc1,inactive and 54.5 µM (active)
7,C=CCOCC1CO1 (stereo not drawn),inactive
8,CC1(C)[C@H](C(=O)O[C@H](C#N)c2cccc(Oc3ccccc3)c2)[C@@H]1C=C(Br)Br,inactive and 48.6 µM (active)
9,Cc1ccccc1,inactive
10,CC(O)CN1CCN(CC(=O)[O-])CCN(CC(=O)[O-])CCN(CC(=O)[O-])CC1.[Gd+3] (stereo not drawn),inactive
11,CC(C)(C)c1ccc(CCOc2ncnc3ccccc23)cc1,inactive
12,Cc1ccc2c(C)cccc2c1,inactive
13,Clc1ccc2ccccc2c1,inactive
14,CC(C)CCON=O,inactive
15,C=CC(=O)OCC,inactive
16,CC(C)(C)NCC(O)c1ccccc1Cl (stereo not drawn),inactive
17,CCCCCCCCCCCCCCCl,inactive
18,Nc1c(Br)cc(Br)c2c1C(=O)c1ccccc1C2=O,inactive
